Screening results as filed in PubChem.
Hits are enriched below; roughly 4.2% of the tested compounds scored in any of these assays.
UCHL1 inh – inhibitors of human UCHL1 deubiquitinase; 47,000 tested, 0.2% active; inhibition, % at 20 µM; purified UCHL1, Ub-rhodamine cleavage fluorescence
USP10 block – inhibitors of human USP10 deubiquitinase. 47,000 tested, 1.1% active. AID 1645856, 2021. purified USP10, Ub-rhodamine fluorescence, 60 min. inhibition, % at 20 µM. Ubiquitin carboxyl-terminal hydrolase 10 (Homo sapiens), Q14694
USP7 block – inhibitors of human USP7 deubiquitinase; purified USP7, Ub-rhodamine cleavage fluorescence; 47,000 tested, 0.3% active; Ubiquitin carboxyl-terminal hydrolase 7 (Homo sapiens), Q93009; inhibition, % at 20 µM
USP28 block – inhibitors of human USP28 deubiquitinase; Ubiquitin carboxyl-terminal hydrolase 28 (Homo sapiens), Q96RU2; 47,000 tested, 3% active; purified USP28, Ub-rhodamine cleavage fluorescence, 30 min; AID 1645857, 2021; inhibition, % at 25 µM
Target sequence (Q96RU2 whole entry, looked up): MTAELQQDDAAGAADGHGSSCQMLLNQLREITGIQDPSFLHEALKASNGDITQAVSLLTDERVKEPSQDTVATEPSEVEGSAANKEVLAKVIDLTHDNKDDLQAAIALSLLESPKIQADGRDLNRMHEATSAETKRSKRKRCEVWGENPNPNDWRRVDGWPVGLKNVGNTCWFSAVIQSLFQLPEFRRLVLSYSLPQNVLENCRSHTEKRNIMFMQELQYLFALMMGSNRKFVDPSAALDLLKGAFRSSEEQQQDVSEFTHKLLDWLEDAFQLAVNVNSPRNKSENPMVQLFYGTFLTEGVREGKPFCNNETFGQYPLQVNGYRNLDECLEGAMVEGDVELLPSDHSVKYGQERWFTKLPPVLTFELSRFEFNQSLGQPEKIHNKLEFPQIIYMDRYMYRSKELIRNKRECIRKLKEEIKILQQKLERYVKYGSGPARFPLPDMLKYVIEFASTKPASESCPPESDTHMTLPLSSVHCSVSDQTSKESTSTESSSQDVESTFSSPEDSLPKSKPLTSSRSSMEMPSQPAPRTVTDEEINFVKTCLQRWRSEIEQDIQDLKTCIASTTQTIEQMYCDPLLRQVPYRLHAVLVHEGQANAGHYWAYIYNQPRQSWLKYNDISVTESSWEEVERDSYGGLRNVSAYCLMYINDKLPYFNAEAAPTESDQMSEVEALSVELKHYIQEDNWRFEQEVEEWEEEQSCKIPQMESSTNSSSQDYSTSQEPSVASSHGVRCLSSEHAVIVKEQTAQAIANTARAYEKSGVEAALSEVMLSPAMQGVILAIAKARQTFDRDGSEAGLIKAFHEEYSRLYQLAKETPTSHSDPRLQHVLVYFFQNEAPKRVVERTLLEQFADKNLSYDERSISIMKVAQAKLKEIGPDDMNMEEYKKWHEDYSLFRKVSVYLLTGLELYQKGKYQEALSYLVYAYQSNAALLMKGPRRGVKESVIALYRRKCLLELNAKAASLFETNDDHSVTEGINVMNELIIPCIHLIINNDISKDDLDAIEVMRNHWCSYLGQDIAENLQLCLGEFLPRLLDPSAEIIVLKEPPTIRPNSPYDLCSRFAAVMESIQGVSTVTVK
OTUD3 inh – inhibitors of human OTUD3 deubiquitinase; purified OTUD3, Ub-rhodamine fluorescence, 2 h; OTU domain-containing protein 3 (Homo sapiens), Q5T2D3; inhibition, % at 25 µM; 47,000 tested, 0.7% active; AID 1645858, 2021
* marks the source's active call; other numbers are inactive results; x = no result shown. No stated cut-off is given here; in the data, active means inhibition above about 30%; inactive means the rest.

SMILES | UCHL1 inh | USP10 block | USP7 block | USP28 block | OTUD3 inh
O=C(Nc1ccccc1-c1nc(-c2ccccn2)no1)c1ccc(Cl)cc1 | 1 | 7 | 7 | 0 | -1
CC(=O)c1sc(NC(=O)/C=C/c2ccccc2)nc1-c1ccccc1 | 1 | 5 | 4 | 5 | 3
Cn1c(=O)c2c(ncn2CC(=O)NC2CCCc3ccccc32)n(C)c1=O (stereo not given) | 0 | 0 | 1 | 82* | 7
CO[C@H]1OC(=O)C=C2C1=C[C@H]1OC(=O)[C@@]3(C)CCC[C@@]2(C)[C@@H]13 | 0 | -3 | 1 | 3 | -1
COc1ccc2c(C)c(CC(=O)N3CCC[C@H]3C(=O)O)c(=O)oc2c1C | 2 | 2 | -154 | 12 | 32*
CC(=O)c1sc(NC(=O)c2cccc(S(=O)(=O)Nc3ccccc3F)c2)nc1-c1ccccc1 | 5 | 27 | 14 | 10 | 10
CC(C)CCCCCCCCCCC(=O)N(C)[C@H](CO)C(=O)N[C@H](C)C(=O)NCC(=O)N(C)C1C(=O)N[C@@H](C)C(=O)NC(C(=O)O)Cc2ccc(O)c(c2)-c2cc1ccc2O (stereo not given in full) | 0 | 60* | -24 | 56* | 6
Cc1nc(NCc2ccccn2)c2cc(-c3ccccc3)sc2n1 | 0 | -1 | 3 | -11 | -3
COc1ccc2c(c1)c1ncn(CCC3=CCCCC3)c(=O)c1n2C | 8 | 7 | -68 | 47* | 16
O=C(COC(=O)c1cc(Cl)c2c(c1)OCO2)Nc1ccc2[nH]c(=O)[nH]c2c1 | 2 | 29 | -35 | 51* | 31*
CN(C)c1ncnc2c1ncn2[C@@H]1CC[C@@H](NC(=O)c2ccc(F)cc2)[C@@H](O)[C@@H]1O | -2 | 0 | 2 | -3 | 4
COc1ccc(C(=O)N2CCN(c3nc(C)cc(N4CCCCC4)n3)CC2)cc1OC | -4 | -2 | -5 | -1 | -10
Cc1cc(O)cc2c1C(=O)c1c(O)ccc(O)c1C2=O | -21 | -4 | -47 | -81 | -97
Nc1cc(C(=O)OCC(=O)N2CCC(Cc3ccccc3)CC2)ccc1Cl | 3 | 4 | 5 | 14 | 12
CSc1ncccc1C(=O)OCc1ccccc1 | 74* | 6 | -7 | 49* | 2
Cc1ccc(-n2nc(C(=O)NC3CCCCC3)c3ncn(C)c(=O)c32)cc1 | -2 | -1 | 1 | -9 | -8
COc1ccc(-c2cc3nccc(C4CCNCC4)n3n2)cc1 | 2 | 1 | -16 | 10 | 14
CCn1c(CC(=O)Nc2cccc(C)c2C)nnc1SCC(=O)N1CCOCC1 | -3 | 1 | -1 | 0 | -4
CCCn1c(-c2ccc(CC)cc2)cn2c(-c3ccccc3)c(-c3ccccc3)nc12 | 8 | 4 | 9 | 17 | 17
COc1ccc(NC(=O)Cn2cc(C(=O)c3ccc(F)cc3)c(=O)c3cc(C)ccc32)cc1 | 8 | 41* | 16 | 14 | 6
Cc1nc(-c2noc(-c3cccc(F)c3)n2)cn1CC(=O)Nc1ccccc1 | 18 | 62* | -33 | -5 | -6
O=C(COC(=O)c1ccc(O)cc1)Nc1ccc2[nH]c(=O)[nH]c2c1 | -1 | 2 | 2 | 3 | -4
CC(=O)Nc1ccc(NC(=O)N[C@H]2C[C@H]3CN(C)c4ccccc4CN3C2)cc1 | -2 | -2 | 2 | 31* | -8
O=[N+]([O-])c1ccc(Cc2nnc(-c3ccccc3Cl)o2)cc1 | 4 | 4 | -3 | 48* | 4
Cc1ccc(-n2c(Cc3cccc4ccccc34)nnc2SCC(=O)NC2CCS(=O)(=O)C2)c(C)c1 (stereo not given) | 4 | 0 | 1 | 0 | 4
SMILES | UCHL1 inh | USP10 block | USP7 block | USP28 block | OTUD3 inh
O=C(Cc1cc(-c2ccccc2)on1)NCc1c(F)cccc1F | 0 | -1 | 4 | 27 | 7
CCOc1cccc(-c2noc(-c3nn(-c4cccc(C)c4)ccc3=O)n2)c1 | 8 | 9 | -2 | -7 | 0
Cc1sc2ncnc(SCC(=O)c3cc(C)n(Cc4ccco4)c3C)c2c1C | -1 | 2 | -2 | 19 | 6
COc1ccc(NC(=O)CC(=O)c2ccc([N+](=O)[O-])cc2)cc1S(=O)(=O)Nc1ccc(Br)cc1 | 11 | 53* | 16 | 42* | 23
O=C(/C=C/c1ccco1)Nc1nc2n(n1)C(c1ccccc1)CC(=O)N2 (stereo not given) | -33 | -8 | -80 | -31 | -7
COc1ccc(S(=O)(=O)N(C)Cc2cccs2)cc1OC | 0 | 0 | 5 | 68* | 18
Cc1ccc2nc(CCc3ccc(NS(=O)(=O)c4ccc(F)c(F)c4)cc3)[nH]c2c1 | 11 | 9 | -18 | 31* | -8
CCCn1c(NC(=O)c2cccnc2)nc2ccccc21 | -1 | 0 | -16 | 31* | 0
Cc1c(C)c2ccc(OCC(=O)N3CCC(Cc4ccccc4)CC3)cc2oc1=O | 5 | 11 | 8 | 42* | 22
COc1cc(OC)cc(N2C(=O)N(CC(=O)c3ccc(Br)cc3)c3ccccc3S2(=O)=O)c1 | 14 | 81* | 46* | 11 | -5
CCOc1ccc(CCNC(=O)c2cc3c(s2)CS(=O)(=O)C3)cc1OCC | -1 | -5 | 1 | 39* | 2
Cc1ccc(CN2Cc3cc4ccccc4nc3OC2=O)o1 | 3 | 0 | 13 | 7 | 4
O=C(Cn1c(=O)n(CC2CCC(C(=O)NCCc3ccccc3)CC2)c(=O)c2ccccc21)Nc1ccccc1F (stereo not given) | -5 | -2 | -1 | -18 | -15
CC(=O)c1ccc(S(=O)(=O)Nc2ccc(C(=O)O)cc2)cc1 | 0 | 3 | 1 | -2 | -5
COc1ccc(Cn2c(=O)[nH]c3cc(C(=O)NCCCN4CCN(c5cccc(Cl)c5)CC4)ccc3c2=O)cc1 | 6 | 60* | 12 | 11 | 20
COc1cccc2c1OCC(C(=O)NCc1ccc(F)cc1)=C2 | -1 | 0 | -4 | 51* | -5
COc1ccc2[nH]cc(CCN=C(NC(=O)C(C)C)Nc3nc(C)cc(C)n3)c2c1 | 6 | -1 | 4 | 3 | 1
CC1CCN(C(=O)c2cnc3sc4c(n3c2=O)CCCC4)CC1 | 0 | 1 | 0 | 1 | -1
Cc1ccc(CNC(=O)CCCCCn2c(=O)c3sccc3n(CC(=O)c3ccc(Cl)cc3)c2=O)cc1 | -8 | -4 | 9 | 3 | 10
c1ccc(CNc2ccc(-c3ccccc3)nn2)cc1 | 4 | 10 | 8 | 37* | 16
COc1nn(C)cc1C(=O)N1CCC(C(=O)Nc2ccc(Br)cc2F)CC1 | -1 | 0 | -5 | 45* | -1
Cc1cc(C(=O)N2CCOCC2)c(C)n1-c1ccc(O)cc1 | 20 | 10 | -6 | 9 | 28
CC(=O)N1CCOc2ccc(S(=O)(=O)Nc3cc(Cl)ccc3C)cc21 | 1 | 2 | 3 | 1 | 4
CC1CCN(Cc2nc(Cn3ccn4nc(-c5ccccc5)cc4c3=O)no2)CC1 | -1 | -1 | -9 | 0 | -8
CC(=O)C1=C(O)[C@@]2(O)C(=O)c3c(c(C)c4ccc(C)c(O)c4c3O)C[C@H]2[C@@H](N)C1=O | 53* | -3 | 50* | 66* | 51*
Cc1nn(-c2nc3ccccc3[nH]2)c2c1C(c1cccs1)CC(=O)N2 (stereo not given) | 5 | 19 | 7 | 31* | 10
Cc1cc(O)c2c(c1)C(=O)c1cc(O)cc(O)c1C2=O | -5 | 0 | -24 | -86 | -84
Cc1ccc(Nc2nc(O)c(CC(=O)Nc3ccc(C)cc3C)s2)cc1 | 0 | 38* | 16 | 0 | 20
